Screen size: about 340,000 compounds; about 8,500 (2.5%) were called active. This is one part of a sample in which actives are shown more often than they occur.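 Rule for the calls: active = melting temperature shift of at least 10% of the positive control shift, at one fixed dose; inactive = the rest.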
These compounds were tested on Glutamate receptor ionotropic, NMDA 3A (GRIN3A) ligand-binding domain (assay: NR3A LBD thermal stabilization by compounds – biophysical, differential scanning fluorimetry, uHTS, primary screen (AID 1259313)). Details: at 25 µM, stronger effect = higher value, 0% = protein alone, 100% = glycine-bound protein.

Tm shift relative to glycine control, inactive:
Cc1cc(C(=O)NNC(=S)NC(C)c2ccccc2)cs1 (centres undefined) -0.62%
O=C(Nc1cccnc1Cl)c1cc(-c2cccc(Cl)c2)on1 -2.35%
FC(F)(F)c1nnc2ccc(N3CCN(c4ccccc4)CC3)nn12 -3.49%
Cc1ccc(NC(=O)NC(=O)c2ccccc2)cc1F -0.73%
CCN(CC(=O)Nc1cc(Cl)ccc1C)C(=O)CN1C(=O)NC2(CCCC2)C1=O 0.97%
CN(C)C=NC(=O)c1cccn1-c1ncc(C(F)(F)F)cc1Cl -1.59%
NC(=O)c1ccsc1NC(=O)COC(=O)COc1ccc(C=O)cc1 -1%
CN(CC(=O)Nc1ccccc1[N+](=O)[O-])Cc1ccc(Br)cc1 -2.8%
CCc1cc(C(=O)c2ccc(OC)cc2)c(NC(=O)CN2CCN(C)CC2)s1 -0.69%
COC(=O)C(C)Oc1ccc2c(-c3cccc([N+](=O)[O-])c3)cc(=O)oc2c1 (centres undefined) 0.72%
Oc1ccc2nc(Cc3ccccc3)[nH]c2c1 -5.45%
COc1ccccc1N1CC(C(=O)Nc2nnc(SCC(=O)NCC3CCCO3)s2)CC1=O (centres undefined) 0.09%
Cc1nn(Cc2ccccc2)c(C)c1CNC(=O)c1ccc(F)c(S(=O)(=O)N2CCOCC2)c1 0.42%
CC(=O)NCc1ccc(-c2csc(NC(=O)CCCc3nc4ccccc4c(=O)[nH]3)n2)cc1 -1.27%
CCn1c(CSc2nc(C)cc(C)n2)nnc1SCC(N)=O 1.48%
O=C(Nc1ccc(N2CCOCC2)nc1)c1c(F)cccc1F 1.58%
COc1ccc(CCNC(=O)CCCCCNC(=O)N2CCn3c2nc2ccccc23)cc1OC -1.29%
COc1ccc([C@H]2CC(=O)C=C(/C=C/c3ccccc3)C2)cc1 -0.08%
O=C(c1cc(-c2ccc(Cl)s2)nc2ccccc12)N1CCOCC1 -0.91%
CCOC(=O)CNC(=O)CSc1nnc(COc2ccc(Cl)cc2)n1CC -0.34%
Oc1ccc(-c2nnc(Nc3ccccc3)c3ccccc23)cc1 -0.38%
CCOc1ccc(CCNC(=O)COC(=O)C2CCN(c3ccc(C(F)(F)F)cn3)CC2)cc1OCC -4.5%
CCOC(=O)c1ccc(NC(=O)c2c(N)n(C)c(=O)[nH]c2=O)cc1 0.72%
CCC1(CC)NC(=O)N(Cc2nc3ccccc3s2)C1=O -0.61%
CN(C(=O)CSc1nnc(-c2ccc3c(c2)OCO3)o1)C1CCS(=O)(=O)C1 (centres undefined) 1.73%
COc1ccc2c(CC(=O)OCC(=O)NC(N)=O)coc2c1 -1.31%
C=CCn1c(SCc2ccc(C(=O)NCCO)cc2)nc2ccccc2c1=O -2.22%
O=c1c(-c2ccc3c(c2)OCCO3)c(C(F)(F)F)oc2cc(O)cc(O)c12 6.01%
CSc1cccc(NC(=O)CSc2ccccc2)c1 -11.8%
O=C(COC(=O)c1ccncc1)Nc1ccc2c(c1)OCO2 -0.26%
CC(C(=O)c1ccc(-c2ccccc2)cc1)[n+]1cccc(Br)c1 (centres undefined) -2.4%
Cc1cc(=O)oc2cc(OCC(=O)Nc3nnc(C4CC4)s3)ccc12 -0.86%
CCOC(=O)N1CCN(C(=O)c2ccccc2SCC(=O)NCC2CCCCC2)CC1 0.96%
CC1CCN(C(=O)COC(=O)CCC(=O)c2cccs2)CC1 0.85%
CCCC(C(=O)n1nc(C)cc1C)C(NS(=O)(=O)c1ccc(C)cc1)c1ccccc1 (centres undefined) -0.23%
Cc1cccc(NC(=O)Nc2ccc3c(c2)OCO3)n1 -1.41%
Cc1ccc(CSc2nc3[nH]ncc3c(=O)[nH]2)cc1 -1.69%
O=C1c2ccccc2NC(c2ccc(-c3cccc(Cl)c3)o2)N1O (centres undefined) -0.47%
COc1ccc(CNC(=O)COc2cccnc2[N+](=O)[O-])cc1 1.77%
Cc1ccc(NC(=O)CSCC(=O)Nc2sccc2C#N)cc1 -2.55%
CN(C(=O)Cn1nnc(-c2ccc(F)cc2)n1)C1CCS(=O)(=O)C1 (centres undefined) 0.08%
Cc1nonc1C(=O)N/N=C/c1ccc(O)cc1 -3.82%
CCCCCN(C(=O)CCC(=O)OCC(=O)NC1CCC(C)CC1)c1c(N)n(CCCC)c(=O)[nH]c1=O (centres undefined) -0.6%
CC(NC(=O)Nc1ccccc1)c1ccccc1 (centres undefined) -5.71%
CCOC(=O)CCP(=O)(O)C(O)(c1ccccc1)c1ccccc1 -1.33%
COc1ccc(Br)c2c1C(=O)CC2 2.15%
O=C(CSc1ncnc2scc(-c3ccccc3)c12)NCc1ccc2c(c1)OCO2 -0.99%
O=C(Nc1ccccc1)c1ccccc1NC(=O)C(F)(F)F -1.92%
O=C1CCCC2=C1C(c1ccccc1)n1c(s/c(=C/c3cccc(F)c3)c1=O)=N2 (centres undefined) 2.84%
CCOc1ccccc1NC(=O)Cn1ncc2ccc([N+](=O)[O-])cc21 1.06%
C[C@H](OC(=O)n1ccnc1)[C@@H]1O[C@@]2(C)CCC[C@@H]1O2 -0.49%
O=C(Cc1ccc(S(=O)(=O)N2CCCC2)s1)NC1CCCCCC1 -3.8%
C/C(=N\N)c1c(-c2ccccc2)c2cc(Br)ccc2[nH]c1=O -2.09%
COc1cc(/C=N/NC(=O)CCc2n[nH]c(=O)[nH]c2=O)ccc1O 0.39%
CCOC(=O)C1=CN(Cc2ccc(Br)cc2)S(=O)(=O)NC1C (centres undefined) -0.08%
Cc1ccccc1N1CC(C(=O)Nc2ccc(S(=O)(=O)N3CCCC3)cc2)CC1=O (centres undefined) -1.31%
COC(=O)C1CCN(C(=O)NC2CC(=O)N(c3ccc4c(c3)OCCO4)C2)CC1 (centres undefined) 0.42%
C/C(N)=C(/C#N)C(=O)COC(=O)CNS(=O)(=O)c1ccc(C)cc1 -0.65%
COCC(C)NC(=O)c1ccc(-n2nc(C(F)(F)F)cc2-c2cccs2)cc1 (centres undefined) -0.17%
CC(CNc1ccc([N+](=O)[O-])cc1)NC(=O)c1ccccc1Br (centres undefined) 2.55%
O=C(COc1ccc(/C=N/NC(=O)c2ccc(O)cc2)cc1)Nc1ccc([N+](=O)[O-])cc1 7.26%
COc1cc(/C=C/C(=O)OCC(=O)NC2CC2)cc(OC)c1OC 3.83%
NS(=O)(=O)c1ccc(NC(=S)N2CCCC2)cc1 -6.36%
O=C1c2ccccc2C(O)N1Cc1ccccc1 (centres undefined) 0.38%
CCOc1ccc(NC(=O)CN(C)C(=O)CSc2ccccc2)cc1OCC -0.35%
Cc1ccc(C(=O)N2CCN(S(=O)(=O)N3CCOCC3)CC2)cc1 -1.26%
CCN=C1SC(CC(=O)Nc2ccc(C)cc2)C(=O)N1CC (centres undefined) 0.44%
CCC(C(=O)NCCC(C)C)N(Cc1ccccc1Cl)C(=O)c1snc(C(N)=O)c1N (centres undefined) -0.19%
CC(Oc1ccc(Cl)cc1Cl)C(=O)/C=C/N(C)C (centres undefined) -0.27%
Cc1ccc(C)c(NC(=O)c2ccc(OC(=O)c3ccco3)cc2)c1 -0.45%
O=C(O)c1cscn1 -2.23%
Cc1ccc(NC(=S)Nc2ccc(F)cc2)cc1 -4.68%
Cc1ccc(NC(=O)Nc2ccc3oc(C)nc3c2)cc1 -7.01%
COC(=O)C1NN=C(C(=O)c2ccc(Br)cc2)C1c1cccc(Br)c1 (centres undefined) -3.88%
CCn1c(SCc2cccc(C(=O)O)c2)nnc1-c1ccc(Cl)cc1 -0.55%

Tm shift relative to glycine control, active:
COc1ccc(Br)cc1C(=O)NC(=S)Nc1cc(-c2nc3ccccc3[nH]2)ccc1C 25.9%
C#CCOCCOCCOCCNc1nc(N2CCN(C(=O)CCCCCCCCCCNC(=O)[C@H]([C@@H](C)CC)n3cc(CCCCN=C(N)N)nn3)CC2)nc(N2CCN(C(=O)CCCCCCCCCCNC(=O)[C@H](CO)n3cc(CCCSC)nn3)CC2)n1 17%
COc1cc2c(-c3ccc4c(c3)OCO4)c(-c3ccsc3)oc(=O)c2cc1OC 12.9%
CC(C)CCNC(=O)C(C)N(C(=O)Cn1nnc(-c2ccc(F)cc2)n1)C1CCCC1 (centres undefined) 22.9%
NS(=O)(=O)c1ccc(Nc2nc(-c3ccccc3)cs2)cc1 15.5%
O=C(O)c1ccc(NC(=O)c2cn(-c3ccccc3)nc2-c2ccc(Cl)cc2)cc1 12%
C/C(N)=C(/C#N)C(=O)COC(=O)c1cc(-c2cccc(Br)c2)nc2ccccc12 30.1%
CC(C(=O)NC1CCCC1)N1CCN(S(=O)(=O)c2ccccc2Cl)CC1 (centres undefined) 16.8%
CCCCCCCCCCOC(=O)Cn1c(COc2cccc(OC)c2)[n+](C)c2ccccc21 17.8%
Cc1ccc(NC(=O)CN(C)Cc2ccc(F)cc2)c([N+](=O)[O-])c1 12.7%
CCCCc1cc(=O)oc2cc(C)cc(OCc3nn[nH]n3)c12 14.2%
Cc1ccc(NC(=O)c2sc3nc(N)c(C#N)cc3c2N)cc1 10.3%
COc1cccc(Cn2cc(/C=N/NC(=O)c3cc(O)cc(O)c3)c3ccccc32)c1 15.4%
O=C(CSc1nc(-c2ccccc2)cs1)Nc1cccc([N+](=O)[O-])c1 34.4%
CCc1ccc(Nc2n[n+](-c3ccccc3)c(-c3cccc(Cl)c3Cl)s2)cc1 16%
Cc1ccccc1NCC(=O)N/N=C\c1ccc([N+](=O)[O-])s1 11.5%
O=C(Nc1ccc(Cl)cc1)N1CCc2[nH]c3ccccc3c2C1 250%
CC(C)Sc1nnc([C@H](Cc2ccccc2)NC(=O)OC(C)(C)C)o1 32.2%
CSCCC(NC(=O)c1ccccc1)C(=O)N1CCN(Cc2ccc(Cl)cc2)CC1 (centres undefined) 18.1%

From PubChem BioAssay AID1259313 (Sanford-Burnham Center for Chemical Genomics, 2017)
